# NS1 function inh = influenza NS1 inhibition; 270,000 compounds, 0.4% hits; AID 2326; Potency, µM (highest dose often 46.1 µM); note: actives are rising curves; nearly all actives have a fitted effect of over 50% in size
#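 S. cerevisiae expressing influenza A NS1, grown in glucose, washed, then diluted 1:100 into pH 6.0 -URA galactose medium with 23 nl compound. Growth recovery read as OD600; NS1-free strain serves as control.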
# Cycloheximide cs = counter-screen hit for Shiga toxin inhibitors, cycloheximide; max response, %; AID 2314; 300,000 compounds, 12% hits; cell reporter, cycloheximide protein synthesis inhibition counterscreen; in the data active = max response mostly above about 13%, no sharp cut-off; inactive = mostly below about 14%; note: read at 38.3 µM for the half of the compounds with a filed dose
# SARS PLP yeast = SARS-CoV PLP inhibition in yeast; S. cerevisiae expressing SARS-CoV PLpro, growth rescue; Potency, µM (doses to about 32.9 µM), most hits filed as activators; 330,000 compounds, 0.19% hits; note: nearly all actives have a fitted effect of over 55% in size
# LmPK inh = inhibitors of Leishmania mexicana pyruvate kinase; Potency, µM (top dose mostly 57.5 µM), hits mostly inhibitors; AID 1721; purified LmPK, Kinase-Glo ATP luminescence, 1 h; 290,000 compounds, 0.37% hits; active = well fitted curve in the direction sought with a large enough effect; inconclusive = small, poorly fitted or top-dose-only effect, or another doubt; inactive = no such curve, though single readings can be large; an effect the other way counts as inactive or inconclusive
# Target sequence (Q27686 whole entry, looked up): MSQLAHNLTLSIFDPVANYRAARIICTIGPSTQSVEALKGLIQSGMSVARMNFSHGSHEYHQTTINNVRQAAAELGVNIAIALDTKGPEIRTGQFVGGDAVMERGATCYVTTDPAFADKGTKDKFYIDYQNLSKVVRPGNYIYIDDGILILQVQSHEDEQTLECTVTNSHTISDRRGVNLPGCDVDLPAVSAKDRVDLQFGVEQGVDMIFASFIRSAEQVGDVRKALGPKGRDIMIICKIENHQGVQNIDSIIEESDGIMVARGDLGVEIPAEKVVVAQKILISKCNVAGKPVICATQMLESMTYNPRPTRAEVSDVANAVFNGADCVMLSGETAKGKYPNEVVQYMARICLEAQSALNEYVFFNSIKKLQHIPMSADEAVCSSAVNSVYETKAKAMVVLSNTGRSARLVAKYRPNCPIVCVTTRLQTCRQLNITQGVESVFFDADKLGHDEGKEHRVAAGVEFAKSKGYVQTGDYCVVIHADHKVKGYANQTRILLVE
#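 Pyruvate kinase activity monitored as ATP production (luciferase luminescence). Conditions: 0.1 nM enzyme, 0.5 mM PEP, 0.1 mM ADP, 1 h, RT; normalized against uninhibited and no-enzyme wells.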
# Shiga toxin inh = Shiga toxin inhibition; Vero cells, Shiga toxin protein synthesis inhibition reporter; inhibition, % at 38.7 µM; 290,000 compounds, 9.2% hits; AID 2315; in the data active = inhibition mostly above about 28%, no sharp cut-off; inactive = mostly below about 43%
# TbPYK inhibitor = T. brucei pyruvate kinase inhibition | 410,000 compounds, 0.12% hits | TbPYK enzyme, Kinase-Glo Plus ATP luminescence, 45 min | Potency, µM (series often up to 76.8 µM), usual class: inhibitors | Q57TT1; active = well fitted curve in the direction sought with a large enough effect; inconclusive = small, poorly fitted or top-dose-only effect, or another doubt; inactive = no such curve, though single readings can be large; an effect the other way counts as inactive or inconclusive; note: nearly all actives have a fitted effect of over 50% in size
#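 TbPYK + substrate in 50 mM TEA pH 7.2, 100 mM KCl, 10 mM MgCl2, 0.05% BSA, 0.01% Tween-20; cpd pinned; ADP 130 uM final; 45 min RT; Kinase-Glo Plus 10 min; luminescence endpoint.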
# Hits are given with their value; 0 = inactive; ? = inconclusive; - = no result given; [ ] = another dose, or the depositor's remark. This excerpt belongs to a sample that is enriched for hits. Unless noted, calls come from the whole dose curve.
SMILES,NS1 function inh,Cycloheximide cs,SARS PLP yeast,LmPK inh,Shiga toxin inh,TbPYK inhibitor
COc1ccc(Cn2c(SCc3ccc(C(=O)NCc4ccc(C)cc4)cc3)nc3cccnc32)cc1,-,-,-,-,-,0
Cc1cc(C(=O)CSc2nnc(-c3ccc(OC(F)F)cc3)o2)c(C)n1Cc1cccs1,0,0,0,0,0,0
S=C(NCCc1ccc(Cl)cc1)Nc1ccc(Cl)cc1Cl,0,13,0,0,0,0
O=C(/C=C/c1c(F)cccc1Cl)c1ccc(O)cc1,0,23.8,0,0,57.9,0
CCOC(=O)c1c(-c2ccccc2)c2cc(OC)ccc2n1CCCN(C)C,0,0,0,0,0,0
COc1cc2c(Nc3ccc(Br)cc3F)ncnc2cc1OCC1CCN(C)CC1,-,-,-,-,-,0
COc1ccc(CN2COc3ccc4c(-c5ccccc5)cc(=O)oc4c3C2)cc1OC,-,-,-,-,-,0
COc1ccc(C(=S)NC2CCCCC2)cc1,0,20.0,0,0,0,?
COc1ccc(C(=O)Nc2cccc3cccnc23)cc1OC,0,0,0,0,0,0
O=S(=O)(Nc1cccc(-c2ccc(N3CCCCC3)nn2)c1)c1ccc(Cl)s1,-,-,-,-,-,0
COc1ccc(OCCOC(=O)c2cccs2)cc1,0,33,0,0,77,0
COc1ccc2c(c1)CCc1c(C(=O)N3CCOCC3)noc1-2,0,31,0,0,74,0
COc1cccc2c1oc1c(SCc3nc4ccccc4[nH]3)nc(C)nc12,-,-,0,-,-,0
Cc1noc(C(=O)Nc2ccc3c(c2)OCO3)c1Cl,0,37,0,0,79,0
O=C(Cc1ccccc1)Nc1ccccc1C(=O)O,0,35,0,0,76,0
N#Cc1ccccc1NC(=S)NC(=O)c1cccs1,0,31,0,0,77,0
O=C(Nc1nnc(SCc2ccc(F)cc2)s1)c1cccnc1Cl,-,18,0,0,0,0
COc1ccc(OC)c(/C=N/Nc2nncn2/N=C/c2cc(OC)ccc2OC)c1,0,0,0,0,0,0
Cc1ccc2nc(-c3ccc(SCC(=O)Nc4nc(C)cs4)nc3)[nH]c2c1,0,32,0,0,0,0
CC(C)(C)c1ccc(C(=O)Nc2cccnc2)cc1,0,25.9,0,0,0,0
Cc1ccc(-c2cc(C(=O)NCc3ccco3)no2)cc1,?,28,0,0,43,0
O=C(Nc1ccc(F)c(F)c1)c1ccc2c(c1)OCO2,0,94.2,0,0,100.2,0
Cc1ccc(-c2cc(NC(=O)CCl)n(-c3ccccc3)n2)cc1,0,52.9,0,0,0,?
Cc1oncc1C(=O)Nc1ccc2ccccc2c1,0,34.1,0,0,89.0,0
CSc1ccccc1NC(=O)COc1ccccc1Cl,0,50.9,0,0,0,0
SMILES,NS1 function inh,Cycloheximide cs,SARS PLP yeast,LmPK inh,Shiga toxin inh,TbPYK inhibitor
O=C(c1ccc(C(F)(F)F)cc1)N1CCC(=O)N([C@H](COCc2ccc(Cl)cc2)Cc2ccccc2)CC1,-,0,-,-,0,0
COCC(=O)Nc1nnc(-c2cccs2)s1,0,0,0,0,0,0
CCOC(=O)C1CCCN(C(=O)c2cc3ccc(OC)cc3[nH]2)C1 (configuration not stated),0,22.9,0,0,0,0
Cc1ccc(NC(=O)[C@@H](CC(C)C)NC(=O)[C@@H]2Cc3ccccc3CN2)cc1,0,0,0,0,61,0
Nc1cc(-c2ccc(Br)cc2)[nH]n1,?,11.4,0,0,0,0
Cc1nc(NC(=S)NC(=O)c2cccs2)ccc1Br,0,31,0,0,32,0
Cc1cccc2c(=O)cc(CSCC(=O)Nc3ccc(Cl)cc3)[nH]c12,-,-,-,-,-,0
CC1=C(C(=O)N(C)C)CC(CC(=O)NCCCCc2ccccc2)C(=O)N1CCCN1CCCC1=O (configuration not stated),-,-,-,-,-,0
COc1cccc(NC(=O)Cn2c(=O)n(-c3ccc(C)cc3)c(=O)c3ccc(C(=O)NCc4ccco4)cc32)c1,-,-,-,-,-,0
COc1cc(C(=O)n2nc(C)c(Sc3ccc(Cl)cc3)c2C)cc(OC)c1OC,-,-,-,-,-,0
Cc1ccc(C(=O)c2cc(Br)ccc2N)cc1,-,22.2,0,0,44.6,0
O=C1CCn2c1c(O)c1ccccc1c2=O,-,-,-,-,-,0
CCC(C)c1ccc(NC(=O)C2CCCN(c3ncccn3)C2)cc1 (configuration not stated),0,33,0,0,50,-
Cc1ccc(C(=O)NNC(=O)Cc2ccccc2)cc1,0,28,0,0,0,?
O=C(Cn1cnc2ccccc2c1=O)N1CCN(S(=O)(=O)c2ccc(F)cc2)CC1,-,-,0,-,-,0
CCCCc1nc2ccn(CC(=O)N(C)C)c(=O)c2n1Cc1ccc(-c2ccccc2-c2nn[nH]n2)cc1,-,0,-,-,0,-
Cc1[nH]n(C(N)=S)c(=O)c1N=Nc1cc(-c2ccc(Br)cc2)[nH]n1,-,34.6,0,0,0,0
COc1cc(CNCCCN2CCOCC2)c(Br)cc1OCC(=O)Nc1ccccc1C,0,0,0,0,0,0
Oc1ccccc1C=NNC(=S)Nc1ccc(F)cc1,-,-,-,-,-,0
CCOC(=O)c1sc(NC(=O)C(CC)OC(=O)c2ccco2)nc1C (configuration not stated),0,15.8,0,0,0,0
CC[C@H](C)[C@H](NC(=O)[C@H](Cc1ccc(O)cc1)NC(=O)[C@H](Cc1cnc[nH]1)NC(=O)[C@H](CCCNC(=N)N)NC(=O)[C@H](CC(C)C)NC(=O)[C@H](C)NC(=O)[C@H](CO)NC(=O)[C@H](Cc1ccc(O)cc1)NC(=O)[C@H](Cc1ccc(O)cc1)NC(=O)[C@H](CCCNC(=N)N)NC(=O)[C@H](C)NC(=O)[C@H](CCSC)NC(=O)[C@H](CC(=O)O)NC(=O)[C@H](CCC(=O)O)NC(=O)[C@H](C)NC(=O)[C@@H]1CCCN1C(=O)[C@H](C)NC(=O)[C@H](CC(=O)O)NC(=O)[C@H](CCC(=O)O)NC(=O)CNC(=O)[C@@H]1CCCN1C(=O)[C@H](CC(N)=O)NC(=O)[C@H](CC(=O)O)NC(=O)[C@@H]1CCCN1C(=O)[C@H](CCCCN)NC(=O)[C@H](CO)NC(=O)[C@@H]1CCCN1C(=O)[C@@H](N)Cc1ccc(O)cc1)C(=O)N[C@@H](CC(N)=O)C(=O)N[C@@H](CC(C)C)C(=O)N[C@@H](CC(C)C)C(=O)N[C@H](C(=O)N[C@@H](CCCNC(=N)N)C(=O)N1CCC[C@H]1C(=O)N[C@@H](CCCNC(=N)N)C(=O)N[C@@H](Cc1ccc(O)cc1)C(N)=O)[C@@H](C)O,-,0,-,-,0,-
Cc1cc(Cl)ccc1OCCCC(=O)NCCN1C(=O)S/C(=C\c2cccnc2)C1=O,0,31,0,0,0,0
Cc1ccc(NC(=O)C2CCCN(c3ncccn3)C2)cc1C (configuration not stated),0,29,0,0,99,0
O=C(N/N=C/c1ccc([N+](=O)[O-])o1)c1cc(-c2cccc(Br)c2)nc2ccccc12,0,0,0,0,0,0
O=C(CCc1nnc(-c2ccc3c(c2)OCO3)o1)N1CCC(c2ccc(F)cc2)C1 (configuration not stated),0,31,0,0,108,0
SMILES,NS1 function inh,Cycloheximide cs,SARS PLP yeast,LmPK inh,Shiga toxin inh,TbPYK inhibitor
O=C1C=C(Nc2ccccc2)C(=O)c2ccccc21,0,48.2,0,?,80.8,0
O=C(CCCCn1ccc(=O)[nH]c1=O)Nc1ccc(C(=O)O)c(O)c1,-,-,-,-,-,0
COC(=O)C[C@H]1C[C@@H]2c3cc(NS(=O)(=O)c4cccc(OC)c4)ccc3O[C@@H]2[C@@H](CO)O1,-,-,-,-,-,0
O=C(c1csnn1)N1CCC2(CCCN(C(c3ccccc3)c3ccccc3)C2)CC1,-,-,-,-,-,0
Cc1cc[n+](-c2[nH]c(=O)sc2/C=N/N=C(\[O-])c2ccncc2)cc1,0,0,0,0,0,0
O=C(N/N=C/c1c[nH]c2ccccc12)c1sc2ccccc2c1Cl,0,25,0,0,19,0
CCOc1ccccc1C1CC(=O)NC(C)=C1C(=O)OC1CCCCCC1 (configuration not stated),-,-,-,-,-,0
CC(NC(=O)Cc1ccc(NC(=O)N2CCCCc3ccccc32)cc1)c1ccccc1 (configuration not stated),-,-,-,-,-,0
Cc1nn(C)c(C(=O)NNC(=S)NC2CCCCC2)c1Br,0,45,0,0,61,0
